The whole screen tested about 360,000 compounds, of which about 2,300 (0.64%) were called active. Only a selection was taken, and actives are over-represented in it overall. A number with no mark means an inactive call.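 Rule for the calls: active = compounds giving at least 50% protection of heart cells from peroxide-induced death in the single-dose screen, raw or plate-pattern-corrected value; inactive = the rest.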
Assay: H9c2 cardiomyocyte survival under peroxide injury – uHTS, H9c2 cells, ATPLite luminescence, primary screen (AID 588492);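 note: 0% = DMSO wells with peroxide and 100% = DMSO wells without peroxide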
Settings: H9c2 cardiomyocytes, 2 h, at 20 µM, stronger effect = higher value

Compound	protection from H2O2 cell death
O=C(NCc1ccco1)c1cc(-c2cccnc2)nc2ccc(Cl)cc12	74% (active)
COc1ccc(C(C)(O)c2nc(-c3ccc(C)c(C)c3)cs2)cc1 (configuration not stated)	-13.4%
CC(NC(=O)c1ccco1)C(=O)Nc1nc(-c2ccccn2)cs1 (configuration not stated)	10.4%
O=C(COC(=O)c1cccc(Cl)c1)NC1CCCCCCC1	-3.2%
Nc1nc2cc(Cl)ccc2n1N	1.6%
OCC1(Cc2ccccc2C(F)(F)F)CCN(Cc2cccc3cnccc23)CC1	-2.8%
CC(=O)Nc1ccc(-c2csc(NC(=O)Nc3ccccc3)n2)cc1	50.5% (active)
CCc1nc(Nc2ccc3nccnc3c2)c2oc3ccccc3c2n1	53.3% (active)
COc1ccc(C(O)c2nc(-c3ccc4c(c3)OCO4)cs2)cc1 (configuration not stated)	-5.3%
CCOC(=O)Nc1ccc(S(=O)(=O)N(C)C(C)C)cc1	3.1%
O=C(NCC1(N2CCCCC2)CCCCC1)c1cccc(S(=O)(=O)Nc2ccccc2Cl)c1	28.2%
CCn1c(SC(C)C(=O)Nc2ccc(N3CCOCC3)cc2)nnc1-c1ccco1 (configuration not stated)	-3.9%
Cc1c(C(=O)Nc2cccc(S(=O)(=O)N3CCOCC3)c2)oc2ccccc12	4.3%
O=C(COC(=O)c1ccc(S(=O)(=O)N2CCCCCC2)cc1)Nc1ccccc1C(F)(F)F	2.5%
COc1ccc(CN2CCC(c3nc4ccc(Cl)cc4[nH]3)CC2)cc1	-3.8%
Cn1nc([N+](=O)[O-])nc1Sc1ccc(C(C)(C)C)cc1	-11.1%
COc1ccc(NC(=O)CN(C)C(=O)c2cc(C)oc2C)cc1	-3.2%
COc1cc(N=Cc2c(O)[nH]c3ccccc23)cc(OC)c1OC	69.8% (active)
Cc1cccnc1C(NC(=O)C1CCN(Cc2ccc(Cl)c(Cl)c2)CC1)c1ccc(Cl)cc1 (configuration not stated)	4.5%

Compound	protection from H2O2 cell death
Cn1c(C(=O)NCCc2ccsc2)cc2c(=O)n(C)c3ccccc3c21	96.5% (active)
Cc1ccc(O)c(/C=N/NC(=O)COc2ccc3c(C)cc(=O)oc3c2)c1	38.5%
Cc1cc(C)c(C(N)=O)c(Cl)n1	0.4%
O=C(CSc1cccc2cccnc12)N/N=C/c1cccnc1	-2.6%
O=C(COc1ccccc1)Nc1nonc1NC(=O)COc1ccccc1	-3.9%
Cc1ccc2c(CSc3nncs3)cc(=O)oc2c1	-3.2%
CCOC(=O)Cc1csc(NC(=O)COc2ccc3c(C)cc(=O)oc3c2)n1	71.2% (active)
COc1ccc(CNC(=O)C(c2ccc(O)cc2)N(Cc2ccco2)C(=O)c2snc(C(N)=O)c2N)cc1 (configuration not stated)	49%
CCOC(=O)c1ccc(N/C(=N/S(=O)(=O)c2ccccc2)c2ccccc2)cc1	1.3%
COc1ccccc1NS(=O)(=O)c1ccc(C)c(C(=O)NNC(=O)c2csc(N3CCOCC3)n2)c1	8.3%
Cc1ccc(OCC(=O)Nc2ccc3oc(=O)ccc3c2)cc1C	0.6%
COc1cc(OC)c(C(=O)OC(C)C(=O)Nc2cc(C(F)(F)F)ccc2Cl)cc1OC (configuration not stated)	-5%
COc1ccc(CC(=O)NCC(=O)N/N=C/c2cc(Br)ccc2OC)cc1	52.8% (active)
S=c1[nH]c2ccccc2c2ccccc12	50.1% (active)
COc1ccc(N2CCN(C(=O)COc3ccc4c(C)cc(=O)oc4c3)CC2)cc1	19.4%
Cn1c2c(c(=O)n(C)c1=O)C(c1ccc(O)cc1)Nc1ccccc1O2 (configuration not stated)	2.1%
COCCNC(=S)c1ccc(OC)cc1	5.4%
O=C(COC(=O)c1cccc(Br)c1)Nc1cccc2c1C(=O)c1ccccc1C2=O	-6.9%
Cc1cccc(NC(=O)c2nc[nH]c2C(=O)NCC(=O)OCc2ccccc2)c1	86.4% (active)

Compound	protection from H2O2 cell death
CC(C(=O)Nc1ccc(S(=O)(=O)N2CCCC2)cc1)N(C)Cc1ccc(F)cc1 (configuration not stated)	0.3%
COc1cccc(CNc2nc3cc(-c4csc5ccccc45)sc3c(=O)n2C)c1	-3.9%
COc1ccccc1Nc1ncnc2c1oc1ccccc12	7.1%
Cc1ccc(S(=O)(=O)N2CCCCC2)cc1NC(=O)c1cccnc1	12%
CCn1c(C(O)c2cc(OC)ccc2OC)nc2ccccc21 (configuration not stated)	-3.6%
COc1ccc(C(=O)COC(=O)c2ccc([N+](=O)[O-])s2)cc1OC	61.6% (active)
COc1ccc(NC(=O)CN(C)C(=O)CC2CCCCC2)cc1	0.1%
C/C(=N\NS(=O)(=O)c1ccccc1)c1c(O)cc(C)oc1=O	-1%
CC12CCC(=O)N1C(C(=O)Nc1ccc(F)c(F)c1F)CS2 (configuration not stated)	0.6%
O=C(Cn1[nH]c(=O)c2ccccc2c1=O)Nc1cccc(-c2nnc3n2CCCCC3)c1	23.4%
CCc1nc2ccc(C(=O)NCCNC(C)=O)cn2c1N(CC)Cc1cccc(Br)c1	4.8%
Cc1ccc(S(=O)(=O)/N=C2\C=C(NS(=O)(=O)c3ccc(C)cc3)C(=O)c3ccccc32)cc1	-17.9%
O=C(CCc1ccc(O)cc1)NN=Cc1cc(Br)ccc1O	41.5%
COc1ccccc1N(C)S(=O)(=O)c1ccc(Cl)c(C(=O)Nc2ccncc2)c1	-8.6%
Cc1ccc(NS(=O)(=O)c2ccc3c(c2)NC(=O)CO3)cc1	-11.5%
NC(=NC(=O)c1ccccc1)C1=C(O)CCC1=O	-0.2%
c1ccc(Cc2nn3c(Cn4cnc5ccccc54)nnc3s2)cc1	-4.9%
CC(C)=CCc1c(O)c(CC=C(C)C)c2occ(-c3ccc(O)cc3)c(=O)c2c1O	-14.3%
CCOC(=O)Cc1csc(SCc2cc(=O)oc3cc(O)ccc23)n1	55.7% (active)

Reference: PubChem BioAssay AID588492 (Sanford-Burnham Center for Chemical Genomics, 2011)
